The results in this text go back to publication PMC7826789 (International Journal of Molecular Sciences, 2021).

Some test systems named below: FGFR3; FGFR4; FGR; FLT1; FLT3(D835H); FLT3(D835V); FLT3(D835Y); FLT3(ITD); FLT3(ITD,D835V); FLT3(ITD,F691L); FLT3(K663Q); FLT3(N841I); FLT3(R834Q); FLT3-autoinhibited; FLT3; FLT4; FRK; FYN; GAK.
What all share (conditions): Compound Concentration (nM):1000
Another experiment deals with T1, GCN2(Kin.Dom.2,S808G).
T1 construct: gene EIF2AK4
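Further: KINOMEscan scanMAX binding as percent activity remaining versus control; lower means stronger binding.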

Consider `C/C(Nc1ccc(S(N)(=O)=O)cc1)=C1/C(=O)Nc2ccccc21` [GW335962X], for which the “Percent Control” value with FGFR3 is 97%; in the experiment on FGFR4 it was 100%; with FGR it was 78%; with FLT1, 100%; in the experiment on FLT3(D835H), 87%; with FLT3(D835V), 0.3%. In addition, the “Percent Control” value in the experiment with FLT3(D835Y) is listed as 76%; with FLT3(ITD), 100%; in the experiment with FLT3(ITD,D835V), 0.8%; in the experiment with FLT3(ITD,F691L), 3%; in the experiment with FLT3(K663Q) it was 60%; in the experiment on FLT3(N841I) it was 83%. In addition, the “Percent Control” value in the experiment on FLT3(R834Q) was 40%; with FLT3-autoinhibited, 7.7%; in the experiment with FLT3, 56%; in the experiment on FLT4 it was 100%; with FRK, 96%; in the experiment on FYN it was 90%. For the same molecule, the “Percent Control” value in the experiment with GAK is reported as 61%; in the experiment on GCN2(Kin.Dom.2,S808G) it was 100%.
As for `COc1ccc2c(-c3ccnc(Nc4cccc(OC(F)(F)F)c4)n3)cnn2n1` [GW810372X], the “Percent Control” value in the experiment with FGFR3 was 100%; in the experiment on FGFR4, 100%; with FGR it was 96%; in the experiment on FLT1, 73%; in the experiment on FLT3(D835H) it was 0%; in the experiment with FLT3(D835V), 46%. The “Percent Control” value in the experiment with FLT3(D835Y) was found to be 55%; in the experiment on FLT3(ITD), 49%; in the experiment with FLT3(ITD,D835V), 65%; in the experiment with FLT3(ITD,F691L) it was 89%; in the experiment on FLT3(K663Q), 30%; in the experiment with FLT3(N841I) it was 55%. The “Percent Control” value with FLT3(R834Q) amounted to 73%; in the experiment with FLT3-autoinhibited it was 86%; in the experiment on FLT3, 23%; with FLT4 it was 100%; in the experiment with FRK it was 100%; in the experiment with FYN, 100%. The “Percent Control” value was found to be 66% with GAK and 85% in the experiment with GCN2(Kin.Dom.2,S808G).
Consider `C[C@@H](Oc1cc(-n2cnc3ccc(OC4CCN(C)CC4)cc32)sc1C(N)=O)c1ccccc1Cl` [GSK579289A], for which the “Percent Control” value with FGFR3 is 86%; in the experiment on FGFR4, 79%; in the experiment on FGR it was 91%; in the experiment on FLT1, 75%; in the experiment on FLT3(D835H), 9.4%; in the experiment with FLT3(D835V), 0%. Also, the “Percent Control” value came to 38% in the experiment with FLT3(D835Y); 38% with FLT3(ITD); 15% in the experiment with FLT3(ITD,D835V); 8.2% with FLT3(ITD,F691L); 17% in the experiment on FLT3(K663Q); 8.1% with FLT3(N841I). Moreover, the “Percent Control” value in the experiment with FLT3(R834Q) worked out at 18%; in the experiment with FLT3-autoinhibited it was 87%; with FLT3, 18%; in the experiment with FLT4, 81%; in the experiment with FRK it was 93%; with FYN, 86%. In addition, the “Percent Control” value is 69% in the experiment with GAK and 39% with GCN2(Kin.Dom.2,S808G).
As to `NS(=O)(=O)c1ccc(N/N=C2\C(=O)Nc3ccc(C(=O)NCCc4c[nH]cn4)cc32)cc1` [GW300660X], the “Percent Control” value in the experiment on FGFR3 was 100%; with FGFR4, 100%; with FGR it was 100%; in the experiment with FLT1 it was 100%; in the experiment with FLT3(D835H), 52%; in the experiment on FLT3(D835V), 0.8%. The “Percent Control” value in the experiment with FLT3(D835Y) came to 62%; in the experiment with FLT3(ITD), 80%; in the experiment on FLT3(ITD,D835V), 1.8%; in the experiment with FLT3(ITD,F691L), 4.1%; in the experiment with FLT3(K663Q) it was 100%; in the experiment with FLT3(N841I), 100%. Also, the “Percent Control” value with FLT3(R834Q) turned out to be 45%; with FLT3-autoinhibited, 100%; in the experiment with FLT3 it was 90%; in the experiment with FLT4, 100%; in the experiment with FRK, 100%; with FYN, 100%. For the same molecule, the “Percent Control” value with GAK and with GCN2(Kin.Dom.2,S808G) was 100% each time.
Regarding `COc1cccc(-c2c[nH]c3c(N/N=C/c4ccncc4)ncnc23)c1` [GW814408X], the “Percent Control” value was 100% with FGFR3; 100% with FGFR4; 43% with FGR; 83% in the experiment on FLT1; 27% with FLT3(D835H); 7.5% in the experiment with FLT3(D835V). Besides, the “Percent Control” value with FLT3(D835Y) came to 16%; with FLT3(ITD), 21%; in the experiment with FLT3(ITD,D835V), 3.9%; with FLT3(ITD,F691L), 43%; in the experiment on FLT3(K663Q), 76%; in the experiment with FLT3(N841I), 12%. In addition, the “Percent Control” value is recorded as 19% with FLT3(R834Q); 66% with FLT3-autoinhibited; 26% with FLT3; 90% with FLT4; 100% in the experiment with FRK; 66% with FYN. Further, the entries for the “Percent Control” value with GAK and with GCN2(Kin.Dom.2,S808G) were 11% and 8.3%, respectively.
As for `CCS(=O)(=O)c1ccc(OC)c(Nc2ncc(-c3cccc(OC)c3)o2)c1` [GW580509X], the “Percent Control” value with FGFR3 is 44%; in the experiment on FGFR4 it was 100%; with FGR it was 41%; in the experiment with FLT1 it was 54%; in the experiment with FLT3(D835H), 0.5%; in the experiment with FLT3(D835V) it was 0%. Moreover, the “Percent Control” value in the experiment on FLT3(D835Y) was determined as 42%; in the experiment on FLT3(ITD), 8.2%; in the experiment with FLT3(ITD,D835V), 0%; with FLT3(ITD,F691L), 30%; in the experiment with FLT3(K663Q), 10%; in the experiment on FLT3(N841I), 0%. The “Percent Control” value in the experiment on FLT3(R834Q) is given as 18%; with FLT3-autoinhibited it was 40%; in the experiment with FLT3, 5.9%; in the experiment on FLT4, 13%; in the experiment on FRK it was 39%; with FYN, 48%. Also, the “Percent Control” value with GAK was 38%; in the experiment with GCN2(Kin.Dom.2,S808G), 82%.
Regarding `CCS(=O)(=O)c1ccc(OC)c(Nc2ncc(-c3cccc(F)c3)o2)c1` [GW621970X], the “Percent Control” value is 11% in the experiment with FGFR3; 87% in the experiment with FGFR4; 24% in the experiment with FGR; 45% in the experiment with FLT1; 0.6% in the experiment with FLT3(D835H); 0% with FLT3(D835V). In addition, the “Percent Control” value with FLT3(D835Y) was 39%; in the experiment on FLT3(ITD), 5.8%; in the experiment on FLT3(ITD,D835V), 0%; with FLT3(ITD,F691L), 25%; with FLT3(K663Q), 7.9%; in the experiment with FLT3(N841I) it was 56%. For the same molecule, the “Percent Control” value in the experiment on FLT3(R834Q) is reported as 29%; in the experiment with FLT3-autoinhibited it was 7.9%; with FLT3, 5%; with FLT4, 5%; in the experiment on FRK, 16%; with FYN, 26%. The “Percent Control” value in the experiment on GAK is on record as 63%; with GCN2(Kin.Dom.2,S808G), 71%.
As for `CC1=C(C(=O)Nc2ccc3[nH]ncc3c2)C(c2ccc(Cl)c(Cl)c2)CC(=O)N1` (stereo not shown) [GSK299115A], the “Percent Control” value with FGFR3 was 84%; in the experiment with FGFR4, 57%; in the experiment on FGR, 86%; with FLT1, 100%; in the experiment on FLT3(D835H), 100%; in the experiment with FLT3(D835V), 75%. For the same molecule, the “Percent Control” value came to 87% with FLT3(D835Y); 100% with FLT3(ITD); 80% in the experiment on FLT3(ITD,D835V); 94% in the experiment on FLT3(ITD,F691L); 78% in the experiment on FLT3(K663Q); 100% with FLT3(N841I). In addition, the “Percent Control” value is listed as 93% in the experiment with FLT3(R834Q); 100% in the experiment with FLT3-autoinhibited; 100% in the experiment on FLT3; 100% in the experiment with FLT4; 63% with FRK; 70% in the experiment on FYN. Moreover, the “Percent Control” value with GAK is 95%; in the experiment with GCN2(Kin.Dom.2,S808G) it was 100%.
Regarding `Cl.O=C(Nc1ccc(Oc2ccc3[nH]c(NC(=O)c4ccco4)nc3c2)cc1)Nc1cc(C(F)(F)F)ccc1F` [GW683134A], the “Percent Control” value in the experiment with FGFR3 was 84%; with FGFR4, 100%; in the experiment with FGR it was 91%; with FLT1, 3.2%; in the experiment with FLT3(D835H), 0.4%; in the experiment with FLT3(D835V), 13%. In addition, the “Percent Control” value is 9.8% with FLT3(D835Y); 3.7% in the experiment with FLT3(ITD); 96% in the experiment with FLT3(ITD,D835V); 39% in the experiment with FLT3(ITD,F691L); 0.6% in the experiment with FLT3(K663Q); 8.4% with FLT3(N841I). Also, the “Percent Control” value in the experiment with FLT3(R834Q) was 5.6%; with FLT3-autoinhibited it was 92%; in the experiment on FLT3 it was 1.3%; with FLT4, 1.5%; in the experiment on FRK it was 40%; in the experiment with FYN, 71%. In addition, the “Percent Control” value is listed as 100% with GAK and 90% with GCN2(Kin.Dom.2,S808G).
For the molecule `Cl.O=C(Nc1ccc(Oc2ccc3[nH]c(NC(=O)c4ccccc4)nc3c2)cc1)Nc1cc(C(F)(F)F)ccc1F` [GW709042A], the “Percent Control” value is 100% in the experiment with FGFR3; 100% with FGFR4; 82% with FGR; 5.1% in the experiment on FLT1; 2.8% in the experiment on FLT3(D835H); 28% in the experiment with FLT3(D835V). Besides, the “Percent Control” value with FLT3(D835Y) is on record as 14%; with FLT3(ITD), 3.7%; with FLT3(ITD,D835V) it was 95%; in the experiment on FLT3(ITD,F691L), 56%; in the experiment on FLT3(K663Q), 2.6%; in the experiment with FLT3(N841I), 0%. Further, the “Percent Control” value with FLT3(R834Q) is 15%; in the experiment with FLT3-autoinhibited it was 90%; with FLT3 it was 2.4%; in the experiment on FLT4, 12%; with FRK, 71%; with FYN, 100%. In addition, the entries for the “Percent Control” value with GAK and in the experiment on GCN2(Kin.Dom.2,S808G) were 100% and 84%, respectively.
For the molecule `Nc1ncnc2occ(-c3ccc(NC(=O)Nc4cc(C(F)(F)F)ccc4F)cc3)c12` [GW770249X], the “Percent Control” value with FGFR3 was 77%; with FGFR4, 69%; in the experiment on FGR it was 100%; in the experiment with FLT1, 2.9%; in the experiment with FLT3(D835H), 0.9%; with FLT3(D835V), 4.1%. The “Percent Control” value with FLT3(D835Y) is recorded as 11%; with FLT3(ITD) it was 2.9%; with FLT3(ITD,D835V), 52%; with FLT3(ITD,F691L), 27%; in the experiment with FLT3(K663Q), 0.5%; with FLT3(N841I), 0%. Further, the “Percent Control” value in the experiment with FLT3(R834Q) is reported as 0%; in the experiment with FLT3-autoinhibited, 33%; in the experiment on FLT3 it was 0.1%; in the experiment with FLT4 it was 0.7%; in the experiment on FRK, 12%; in the experiment with FYN, 95%. Besides, the entries for the “Percent Control” value with GAK and in the experiment with GCN2(Kin.Dom.2,S808G) were 100% and 99%, respectively.
